Data on 30 molecules can be found in PubChem BioAssay (NCATS).

A short description of assay [1]: qHTS for Inhibitors of the Functional Ribonucleoprotein Complex (vRNP) of Lassa (LASV) Arenavirus: LASV Primary Screen - GLuc reporter signal (AID 1347082; calls by dose curve; tested in HEK293 reporter line; further: nearly all actives have a fitted effect of over 60% in size; on activity change, negative = inhibition: series mostly up to about 57 µM).
Assay [2] is described as follows: qHTS for Inhibitors of the Functional Ribonucleoprotein Complex (vRNP) of Lassa (LASV) Arenavirus: Viability assay - alamar blue signal for LASV Primary Screen (AID 1347083; calls by dose curve; tested in HEK293 reporter line; further: nearly all actives have a fitted effect of over 80% in size; on activity change, negative = reduced viability: series mostly up to about 57 µM).
Assay [3] is described as follows: qHTS for Inhibitors of the Functional Ribonucleoprotein Complex (vRNP) of Lymphocytic Choriomeningitis Arenaviruses (LCMV): Viability assay - alamar blue signal for LCMV Primary Screen (AID 1347085; calls by dose curve; tested in HEK293 reporter line; further: nearly all actives have a fitted effect of over 80% in size; on activity change, negative = lower viability: series mostly up to about 57 µM).
The target of assay [4] is Nucleoprotein (Lymphocytic choriomeningitis virus (strain Armstrong)) (UniProt P09992). Nature of the assay: qHTS for Inhibitors of the Functional Ribonucleoprotein Complex (vRNP) of Lymphocytic Choriomeningitis Arenaviruses (LCMV): LCMV Primary Screen - GLuc reporter signal (AID 1347086). Further: nearly all actives have a fitted effect of over 70% in size. On activity change, negative = inhibition: series mostly up to about 57 µM.
Nucleoprotein (Lymphocytic choriomeningitis virus (strain Armstrong)), sequence (P09992 whole entry, looked up): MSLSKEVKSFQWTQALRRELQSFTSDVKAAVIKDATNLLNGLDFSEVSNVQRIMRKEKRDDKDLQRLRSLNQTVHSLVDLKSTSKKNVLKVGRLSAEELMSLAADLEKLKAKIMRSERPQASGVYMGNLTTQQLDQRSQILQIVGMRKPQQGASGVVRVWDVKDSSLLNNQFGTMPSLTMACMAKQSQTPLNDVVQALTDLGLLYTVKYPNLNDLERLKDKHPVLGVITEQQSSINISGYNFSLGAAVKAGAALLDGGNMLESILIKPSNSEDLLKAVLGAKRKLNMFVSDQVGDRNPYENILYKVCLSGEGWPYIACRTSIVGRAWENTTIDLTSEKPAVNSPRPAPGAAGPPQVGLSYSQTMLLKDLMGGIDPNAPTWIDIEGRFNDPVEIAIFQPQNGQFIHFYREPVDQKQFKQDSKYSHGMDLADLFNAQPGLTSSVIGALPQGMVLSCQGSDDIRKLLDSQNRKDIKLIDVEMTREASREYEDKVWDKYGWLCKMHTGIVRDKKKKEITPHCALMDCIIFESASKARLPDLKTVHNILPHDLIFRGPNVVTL

Records with an inconclusive call do not appear. A number with no mark means an inactive call. Active and inactive are the calls of the source. Unless noted, the call rests on the fitted dose curve.
On the % scale 0 is the no-effect control and ±100 the full control effect; potency means the concentration at half of the fitted maximal effect.

`O=c1[nH]c(=O)n([C@H]2C[C@@H](O)[C@@H](CO)O2)cc1I`: the Potency result in assay [1], in assay [2], in assay [3] and in assay [4] was “inactive” each time.
Regarding `CCCCCCCCC1CCC(=O)O1` (stereo not given), the Potency entry in assay [1], in assay [2], in assay [3] and in assay [4] was “inactive” in each case.
Turning to `C/C=C(/C)C(=O)O[C@@H]([C@H](O)c1cc2ccc(=O)oc2cc1OC)C(C)(C)O[C@@H]1O[C@H](CO)[C@@H](O)[C@H](O)[C@H]1O`, the Potency entry in assay [1], in assay [2], in assay [3] and in assay [4] was “inactive” in each case.
As to `CC(C)CC(=O)OC(C)(C)[C@@H]1Cc2c(ccc3ccc(=O)oc23)O1`, the Potency result in assay [1], in assay [2], in assay [3] and in assay [4] was “inactive” in each case.
As to `CC/C=C\CCOC(=O)CCCCC`, the Potency result in assay [1], in assay [2], in assay [3] and in assay [4] was “inactive” in each case.
On to `C[C@]12O[C@H](C[C@@]1(O)C(=O)O)n1c3ccccc3c3c4c(c5c6ccccc6n2c5c31)CNC4=O`, for which the activity change, negative = inhibition in assay [1] was -19.8% [at 5.82 µM]; in assay [4], 25.9% [at 5.82 µM]. Further, the activity change, negative = reduced viability in assay [2] is -37.8% [at 5.82 µM]. Also, the activity change, negative = lower viability in assay [3] was 6.16% [at 5.82 µM].
For the molecule `CN1CCCC1`, the Potency entry in assay [1], in assay [2], in assay [3] and in assay [4] was “inactive” each time.
As to `Nc1nc2c(ncn2[C@@H]2O[C@H](CO)[C@@H](O)[C@@H]2O)c(=O)[nH]1`, the Potency result in assay [1], in assay [2], in assay [3] and in assay [4] was “inactive” each time.
For `C=C1C(=O)OC2C=C(C)CCC=C(C)CCC12` (stereo not given), the Potency entry in assay [1], in assay [2], in assay [3] and in assay [4] was “inactive” each time.
Consider `CCc1cnn2c(NCc3ccc[n+]([O-])c3)cc(N3CCCC[C@@H]3CCO)nc12`, for which the Potency in assay [1] was 109 nM (active); in assay [2], 38.5 nM (active); in assay [3], 38.5 nM (active); in assay [4], 48.5 nM (active).
`CC(=O)O`: the Potency result in assay [1], in assay [2], in assay [3] and in assay [4] was “inactive” each time.
Take `C=C1[C@@H]2C[C@]3(C(CC2=O)[C@]24C5C[C@H]3[C@H]2N(CC)C[C@]5(C)CC[C@@H]4O)[C@@H]1O` (stereo not given in full): the Potency entry in assay [1], in assay [2], in assay [3] and in assay [4] was “inactive” throughout.
`CN1CC[C@@]2([C@@]34CCN(C)C3Nc3ccccc34)c3ccccc3NC12` (stereo not given in full): the Potency entry in assay [1], in assay [2], in assay [3] and in assay [4] was “inactive” throughout.
As for `CC(=O)Oc1ccc2c(=O)c(-c3ccccc3)c(C)oc2c1`, the Potency entry in assay [1], in assay [2], in assay [3] and in assay [4] was “inactive” each time.
For `COC(=O)/C=C\C(=O)O`, the Potency result in assay [1], in assay [2], in assay [3] and in assay [4] was “inactive” in each case.
For `CC(C)OC(=O)c1ccccc1`, the Potency entry in assay [1], in assay [2], in assay [3] and in assay [4] was “inactive” throughout.
Regarding `C[C@@H](O)CCC[C@H](O)/C=C/[C@@H]1[C@@H](C/C=C\CCCC(=O)O)[C@@H](O)C[C@H]1O`, the values for the activity change, negative = inhibition in assay [1] and in assay [4] were -12.1% [at 0.757 µM] and -26.1% [at 0.757 µM], respectively. In addition, the activity change, negative = reduced viability in assay [2] is -24.9% [at 0.757 µM]. Further, in assay [3], the activity change, negative = lower viability is -64.4% [at 0.757 µM].
For the molecule `Clc1cccc(-c2nnnn2Cc2cccnc2)c1Cl`, the Potency entry in assay [1], in assay [2], in assay [3] and in assay [4] was “inactive” in each case.
For the molecule `CCCCCCCOC(C)=O`, the Potency entry in assay [1], in assay [2], in assay [3] and in assay [4] was “inactive” throughout.
`COc1ccc(CC2c3cc(OC)c(OC)cc3CCN2C)cc1O` (stereo not given): the Potency entry in assay [1], in assay [2], in assay [3] and in assay [4] was “inactive” in each case.
With `CCc1ccc(C=C2SC(=S)NC2=O)cc1`, the Potency entry in assay [1], in assay [2], in assay [3] and in assay [4] was “inactive” throughout.
For `O=c1ccc2cc3ccoc3cc2o1`, the Potency result in assay [1], in assay [2], in assay [3] and in assay [4] was “inactive” in each case.
`Cc1ccccc1C(=O)c1ccc(Nc2ccc(Br)cc2N)cc1Cl`: the Potency entry in assay [1], in assay [2], in assay [3] and in assay [4] was “inactive” in each case.
Regarding `Cc1cc2c(c(CO)c1CCO)C(=O)[C@@H](C)[C@@H]2O`, the Potency result in assay [1], in assay [2], in assay [3] and in assay [4] was “inactive” throughout.
Take `OCC(O)C(O)C(O)CO` (stereo not given): the Potency result in assay [1], in assay [2], in assay [3] and in assay [4] was “inactive” each time.
For the molecule `O=c1ccn([C@H]2C[C@H](O)[C@@H](CO)O2)c(=O)[nH]1`, the Potency result in assay [1], in assay [2], in assay [3] and in assay [4] was “inactive” each time.
Take `C[C@]12CCC3C(C[C@@H](O)[C@H]4C[C@@H](O)CC[C@]34C)C1CC[C@@H]2O` (stereo not given in full): the Potency result in assay [1], in assay [2], in assay [3] and in assay [4] was “inactive” in each case.
With `CC1CCC(C(C)[C@H]2CCC3C4CC(=O)C5C[C@@H](O)CC[C@]5(C)C4CC[C@@]32C)=NC1` (stereo not given in full), the Potency result in assay [1], in assay [2], in assay [3] and in assay [4] was “inactive” in each case.
As to `C[C@@H]1[C@H](C)CC[C@]2(C(=O)O)CC[C@]3(C)C(=CC[C@@H]4[C@@]5(C)C[C@@H](O)[C@H](O)[C@@](C)(CO)[C@H]5CC[C@]43C)[C@@H]12`, the Potency result in assay [1], in assay [2], in assay [3] and in assay [4] was “inactive” each time.
Regarding `COc1ccc(C(=O)/C=C/c2ccc(O)cc2)c(O)c1C/C=C(\C)CCC=C(C)C`, the Potency entry in assay [1], in assay [2], in assay [3] and in assay [4] was “inactive” throughout.
